Bioassay records from PubChem.
TMEM16A inh = TMEM16A chloride channel inhibitors, primary screen, cell-based, HTS | HEK293 TMEM16A/YFP iodide influx fluorescence, ionomycin | normalized B-score (activity score, 25-100; higher = stronger inhibition) at 10 µM | 1.2% of 310,000 active;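 active means ratio plate-corrected score three or more library SD toward inhibition, starting fluorescence score within five deviations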;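 further: score derived from kinetic fluorescence span divided by baseline fluorescence per well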
Target sequence (Q8BHY3 whole entry, looked up): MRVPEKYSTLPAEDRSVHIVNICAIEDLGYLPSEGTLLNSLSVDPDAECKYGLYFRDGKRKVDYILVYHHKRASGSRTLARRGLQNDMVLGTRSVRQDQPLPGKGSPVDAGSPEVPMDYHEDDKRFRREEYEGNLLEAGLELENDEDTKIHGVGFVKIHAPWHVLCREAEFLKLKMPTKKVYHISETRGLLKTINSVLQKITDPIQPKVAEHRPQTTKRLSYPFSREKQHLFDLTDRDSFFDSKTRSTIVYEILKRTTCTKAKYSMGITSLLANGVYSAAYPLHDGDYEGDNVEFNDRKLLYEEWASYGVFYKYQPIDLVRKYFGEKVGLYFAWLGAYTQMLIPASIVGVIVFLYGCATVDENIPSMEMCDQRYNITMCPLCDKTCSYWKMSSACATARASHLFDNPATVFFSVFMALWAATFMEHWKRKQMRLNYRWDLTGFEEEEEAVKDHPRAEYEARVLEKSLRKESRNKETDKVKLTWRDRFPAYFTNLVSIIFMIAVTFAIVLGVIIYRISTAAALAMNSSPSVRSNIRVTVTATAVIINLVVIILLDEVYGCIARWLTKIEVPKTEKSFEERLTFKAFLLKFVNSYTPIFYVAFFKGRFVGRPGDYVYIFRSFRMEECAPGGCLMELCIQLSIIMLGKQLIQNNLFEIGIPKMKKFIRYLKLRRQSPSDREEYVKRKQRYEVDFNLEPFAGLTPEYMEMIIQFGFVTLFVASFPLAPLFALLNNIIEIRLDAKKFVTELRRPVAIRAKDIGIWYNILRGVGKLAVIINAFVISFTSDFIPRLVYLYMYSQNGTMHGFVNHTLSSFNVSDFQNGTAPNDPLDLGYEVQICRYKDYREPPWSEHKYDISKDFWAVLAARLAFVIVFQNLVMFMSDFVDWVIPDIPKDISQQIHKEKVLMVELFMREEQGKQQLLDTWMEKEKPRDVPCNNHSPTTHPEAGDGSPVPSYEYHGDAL
ANO1 activ = TMEM16A chloride channel activators or potentiators, primary screen, cell-based, HTS; B-score at 10 µM; HEK293 TMEM16A/YFP-H148Q/I152L, iodide quench fluorescence; hits give low values; 0.3% of 340,000 active; AID 623877, 2012;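 active means fluorescence-ratio B-score plate-corrected deviation score at least 3 library SD below zero, with starting fluorescence score within 5 deviations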;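 further: channel opened by trigger with iodide after compound preincubation; score built on the fluorescence ratio of max minus min over baseline; more negative score means more quench and so TMEM16A activation or potentiation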
Cardiac RTF inh = cardiac RTF calcium sensitivity inhibitors, primary screen, biochemical, IANBD-TnC fluorescence, EC70 calcium; Troponin I, cardiac muscle (Homo sapiens) + Troponin T, cardiac muscle (Homo sapiens) + …; IANBD-labeled cardiac RTF, Ca2+ fluorescence; inhibition, % at 7.15 µM; 0.12% of 340,000 active;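 active means inhibition above the mean inhibition of all tested compounds plus 3 SD, cut at about 17% in these data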;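 further: assay run at fixed EC70 calcium of 1.6 mM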
CRFBP-R2 agonist = agonists of CRF-BP/CRF-R2 complex, primary screen, cell-based, HEK293, calcium dye fluorescence, uHTS; CRF-binding protein / CRF receptor 2 complex (human); calcium dye fluorescence (FLIPR); percent of saturating CRF peptide response; activation, % at 13.2 µM; 0.46% of 350,000 active; AID 588473, 2011;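 active means activation of at least 50%, plus an integration ratio under a set limit after plate pattern correction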;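 further: plate controls were neutral control wells without compound for no effect and CRF at EC100 for full effect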
cardiac RTF act = cardiac RTF calcium sensitivity activators, primary screen, biochemical, IANBD-TnC fluorescence, EC20 calcium; activation, % at 7.2 µM; 0.24% of 340,000 active; AID 493008, 2010; IANBD-labeled TnC RTF fluorescence at EC20 calcium; 0% EC20 calcium, 100% full calcium; Troponin I, cardiac muscle (Homo sapiens) + Troponin T, cardiac muscle (Homo sapiens) + …;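 active means activation above the mean over all tested compounds plus 3 SD, cut at about 30% in these data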;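 further: rise in fluorescence read as greater calcium sensitivity of cardiac thin filaments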
CRFBP-R2 block = antagonists of CRF-BP/CRF-R2 complex, primary screen, cell-based, HEK293, calcium dye fluorescence, uHTS; AID 588475, 2011; inhibition, % at 11.8 µM; 0.59% of 350,000 active; CRF-induced calcium fluorescence;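 active means inhibition of the ligand-induced calcium signal above about 50% at the single tested concentration, limit read from the data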
Starred values were filed as active, the others as inactive; i = inactive; / = no result given. This is a sample that favours compounds with a hit; in the whole collection about 2.4% have one here.

SMILES	TMEM16A inh	ANO1 activ	Cardiac RTF inh	CRFBP-R2 agonist	cardiac RTF act	CRFBP-R2 block
CN(CC(=O)Nc1ccc(F)cc1)C(=O)c1cccc(S(=O)(=O)N2CCN(c3ccc(F)cc3)CC2)c1	i	i	-10	0	-9	10
COCC(=O)N1CCC2CC1c1c(-c3ccc(C(F)(F)F)cc3)cccc12 (configuration not stated)	/	/	0	1	-3	6
C#CCOCCOCCOCCNc1nc(N2CCN(C(=O)Cn3cc(CCO)nn3)CC2)nc(N2CCN(C(=O)[C@H](CCCCN)n3cc(CC(C)O)nn3)CC2)n1 (some centres not stated)	/	i	-6	-3	0	53*
COC(=O)[C@H]1C[C@H](C(=O)O)[C@@H](C)C1(C)C	i	i	-1	2	2	-2
COc1cccc(/C(O)=C/c2nc3ccc(C(=O)NCCc4ccc(Cl)cc4)cc3[nH]c2=O)c1	/	i	-3	140*	99*	-244
COc1ccc(OCC(=O)NCCCN2CCOCC2)cc1	i	i	-25	-1	0	10
CSc1ccc(S(=O)(=O)NCC(=O)OCC(=O)N(Cc2ccccc2)C(C)C)cc1[N+](=O)[O-]	i	i	-9	1	-8	56*
NC(=O)C1=C(c2ccccc2)c2ccccc2C1=O	/	-6.3*	0	67*	-1	-68
C#CCOCCOCCOCCNc1nc(N2CCN(C(=O)CCCCCCCCCCNC(=O)[C@H]([C@@H](C)CC)n3cc(CCCCCN)nn3)CC2)nc(N2CCN(C(=O)CCCCCCCCCCNC(=O)[C@H]([C@@H](C)CC)n3cc(CCCCN=C(N)N)nn3)CC2)n1	i	-28*	2	/	6	/
CCC(=O)Nc1nnc(SCCOC)s1	25*	i	-6	2	-1	5
O=C(CCCOc1ccc(Cl)cc1Cl)N1CCCc2ccccc21	100*	i	2	2	-6	3
O=C1N/C(=N/O)S/C1=C/c1cccc([N+](=O)[O-])c1	i	i	-7	-2	-2	17
CC1CCN(CC(=O)Nc2cccc([N+](=O)[O-])c2)CC1	25*	i	0	1	-2	2
CCOC(=O)c1[nH]c2ccc(OC)cc2c1NC(C)=O	i	/	3	0	6	-1
CCCS(=O)(=O)N1CCC(C(=O)NCCCOC(C)C)CC1	i	i	-10	3	8	60*
Cc1cc(C(=O)COC(=O)c2ccccc2Br)c(C)n1CC1CCCO1 (configuration not stated)	i	i	-1	0	-1	0
N#CCCn1nc(-c2ccc(Br)cc2)cc1Nc1ccccc1NC(=O)C(F)(F)F	100*	i	2	8	-7	-4
CCCCCc1c2c(cc(O)c1C(=O)O)OC(=O)c1c(cc(OC)cc1C(=O)CCCC)O2	100*	i	5	-1	2	49
CN(C)c1ccc(O)c2c1CC1CC3[C@@H](N(C)C)C(=O)C(C(N)=O)C(=O)[C@]3(O)C(=O)C1C2=O (some centres not stated)	/	-9.4*	8	-1	3	4
CN1/C(=C\C=C2/SC(=S)NC2=O)C(C)(C)c2ccccc21	i	i	i	164*	344*	-144
Cc1cccc(-n2c(C)cc(/C=C3\C(=N)N4N=C(CC(C)C)SC4=NC3=O)c2C)c1	i	i	3	71*	3	-59
COCCNC(=O)c1cnn2c(C(F)(F)F)cc(-c3ccc(C)cc3)nc12	i	-5.2*	-6	-1	1	3
CCCS(=O)(=O)N1CCC(C(=O)NCCCOCC)CC1	i	i	-6	-1	2	8
